For 8 molecules, Potency results are on record in PubChem BioAssay (Tox21).

Each structure is given as a SMILES string. Records with an inconclusive call do not appear. Calls of active or inactive are those of the source. Unless noted, calls follow the shape of the full dose curve.

The target of experiment [1] is Gonadotropin-releasing hormone receptor (Homo sapiens) (UniProt P30968). As to the kind of experiment: Human gonadotropin-releasing hormone receptor (GnRHR) small molecule agonists, calcium flux assay in GnRHR-HEK293 cells (AID 1920063). Also: nearly all actives have a fitted effect of over 35% in size. In outline: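 Cells: HEK293 stably expressing human GnRHR. Steps: overnight (18 h) culture, 1 h calcium dye loading at 37 C, compound addition, kinetic fluorescence read at 480/540 nm. Each compound tested at 15 concentrations in triplicate.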

The target of experiment [2] is KiSS-1 receptor (Homo sapiens) (UniProt Q969F8). Kind of experiment: Human kisspeptin (KISS1R) small molecule agonists, calcium flux assay in KISS1R-HEK293 cells (AID 1920064; active = well fitted activation curve with a large enough effect in the repeat runs). In outline: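 Cells plated and incubated 18 h; dye added, 1 h at 37 C; compounds in DMSO pinned in; signal read at 480/540 nm every second for 3 min. Each compound tested at 15 concentrations in triplicate.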

Experiment [3] in a line: G protein-coupled receptor (GPCR) small molecule agonists, calcium flux assay: HEK293 wild type cell line counter screen (AID 1920065). In outline: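 Counter-screen of the Tox21 10K library for non-specific calcium release: dye-loaded cells received compounds in DMSO and were monitored by kinetic fluorescence (480/540 nm, 3 min). Fifteen concentrations, run in triplicate.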

A short description of experiment [4]: p53 small molecule agonists, cell-based qHTS assay with rat liver microsomes: qHTS cell viability counter screen (AID 1963580). Also: nearly all actives have a fitted effect of over 45% in size. Also: potency is read from the fitted curve at half-maximal effect. In outline: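 p53RE-bla HCT-116 cells (4,000/well) rested 5 h at 37 C, then given Tox21 compounds in DMSO with rat liver microsomes (0.5 mg/mL final) plus NADPH (0.5 mg/mL final) for 16 h at 37 C. Viability read by CellTiter-Glo luminescence after 30 min at room temperature.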

A short description of experiment [5]: p53 small molecule agonists, cell-based qHTS assay: qHTS cell viability counter screen (AID 1963581). Also: nearly all actives have a fitted effect of over 45% in size. In short, it runs like this:
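Cells: HCT-116 with p53 response element-driven beta-lactamase. Treatment: 16 h, 37 C, compounds in DMSO. Read: CellTiter-Glo luminescence after 30 min RT.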

The target in experiment [6] is 5-hydroxytryptamine receptor 2A (Homo sapiens) (UniProt P28223). Kind of experiment: 5-hydroxytryptamine receptor 2A (HTR2A) small molecule antagonists, cell-based qHTS assay (AID 1963586). Also: nearly all actives have a fitted effect of over 45% in size. Also: potency is read from the fitted curve at half-maximal effect. In short, it runs like this: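 Antagonist-mode intracellular calcium assay: DOI (4 nM) added after 5 min compound pre-incubation at room temperature to dye-loaded HTR2A-CHO cells. Fluorescence followed for 3 min, sampled every second.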

Experiment [7] shares this target. As to the kind of experiment: 5-hydroxytryptamine receptor 2A (HTR2A) small molecule agonists, cell-based qHTS assay (AID 1963587). Also: nearly all actives have a fitted effect of over 30% in size. In short, it runs like this:
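HTR2A-CHO cells, plated 18 h at 37 C/5% CO2, dye-loaded 1 h at 37 C; compounds in DMSO added by pin tool (agonist mode). Intracellular calcium flux read as kinetic fluorescence on FDSS over 2 min at 1 s intervals.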

The target in experiment [8] is Muscarinic acetylcholine receptor M1 (Homo sapiens) (UniProt P11229). As to the kind of experiment: Cholinergic receptor muscarinic 1 (CHRM1) small molecule agonists, cell-based qHTS assay (AID 1963589). Also: nearly all actives have a fitted effect of over 35% in size. In short, it runs like this: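 Agonist-mode qHTS in CHO cells stably carrying human muscarinic M1. Intracellular calcium is tracked by fluorescence every second after compound transfer; each compound runs at 15 concentrations in three independent runs.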

The nature of experiment [9]: cAMP Responsive Elements (CRE) small molecule agonists, cell-based qHTS assay (AID 1963590). In outline:
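Agonist mode qHTS in CRE-bla HEK 293T cells: compounds dosed from DMSO for 3 h at 37 C/5% CO2, followed by LiveBLAzer B/G FRET substrate for 2 h at room temperature.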

Experiment [10] is described as follows: cAMP Responsive Elements (CRE) small molecule antagonists, cell-based qHTS assay (AID 1963591; active = well fitted inhibition curve with a large enough effect in the signal ratio in the repeat runs, not every such curve was filed as active; the % refers to the signal ratio). In short, it runs like this: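 Antagonist mode: test compounds are co-incubated with the adenylyl cyclase activator NKH477 (0.25 uM final) on CRE-bla HEK293T cells for 3 h at 37 °C, followed by LiveBLAzer substrate loading.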
For experiment [11], the target named is Beta-2 adrenergic receptor (Homo sapiens) (UniProt P07550). Kind of experiment: Adrenergic beta2 receptor (ADRB2) small molecule antagonists, cell-based qHTS assay (AID 1963592). Also: series mostly up to about 92 µM; nearly all actives have a fitted effect of over 50% in size. In outline: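 Cells (CHO, stable ADRB2 overexpression) incubated 18-20hr at 37C; compounds added from DMSO; agonist mix (1nM isoproterenol, 100uM IBMX, 25uM Ro-20-1724) added; 0.5hr RT; d2-cAMP and anti-cAMP-cryptate added; 1hr RT; 665/615 nm read.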

Experiment [12] addresses D(2) dopamine receptor (Homo sapiens) (UniProt P14416). As to the kind of experiment: Dopamine D2 receptor (DRD2) small molecule agonists, cell-based qHTS assay (AID 1963594). Also: nearly all actives have a fitted effect of over 35% in size. In outline: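 HEK293 cells stably expressing DRD2 were cultured 24 h at 37 C, then given Ro20-1724 (0.1 mM final) and compounds for 10 min at room temperature. NKH477 (200nM) was then added for 30 min. cAMP was read by HTRF.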

Experiment [13] shares this target. As to the kind of experiment: Dopamine D2 receptor (DRD2) small molecule antagonists, cell-based qHTS assay (AID 1963595; active = well fitted inhibition curve with a large enough effect in the signal ratio in the repeat runs, with a control signal flat; the % refers to the signal ratio). In outline: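 Cells were plated and grown for 24 h at 37 °C. Ro20-1724 (0.1 mM final) went in first, then compound for 10 min. NKH477 (200 nM) with quinpirole (12 nM) followed for 30 min at RT, then HTRF detection reagents for 1 h.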
The target of experiment [14] is Muscarinic acetylcholine receptor M1 (Homo sapiens) (UniProt P11229). As to the kind of experiment: Cholinergic receptor muscarinic 1 (CHRM1) small molecule antagonists, cell-based qHTS assay (AID 1963588). Also: nearly all actives have a fitted effect of over 40% in size. In short, it runs like this: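 CHRM1-CHO calcium-flux assay, antagonist mode. Cells were seeded 18 h, dye-loaded 1 h at 37 C and given compound for 5 min at RT, then acetylcholine was added at 50nM. FDSS fluorescence was read 3 min; 15 concentrations, three runs.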

Experiment [15] concerns the target Beta-2 adrenergic receptor (Homo sapiens) (UniProt P07550). Kind of experiment: Adrenergic beta2 receptor (ADRB2) small molecule agonists, cell-based qHTS assay (AID 1963593).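 Also: CHO cells stably overexpressing human ADRB2.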 In short, it runs like this:
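CHO cells stably over-expressing ADRB2 were plated overnight at 37C, then dosed with compounds plus a stimulation mix containing 100uM IBMX and 25uM Ro-20-1724 for 0.5hr at room temperature. cAMP was measured by HTRF competition, 1hr.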

Experiment [16] is described as follows: p53 small molecule agonists, cell-based qHTS assay with human liver microsomes: qHTS cell viability counter screen (AID 1963579). Also: nearly all actives have a fitted effect of over 45% in size. Also: potency is read from the fitted curve at half-maximal effect. In short, it runs like this:
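In this multiplexed counter screen, the reporter plates were subsequently treated with CellTiter-Glo so that cell viability, reflected by luminescence, could be recorded for p53RE-bla cells dosed 16 h with compounds under microsomal activation (HLM and NADPH).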

Experiment [17] is described as follows: p53 small molecule agonists, cell-based qHTS assay with rat liver microsomes (AID 1963578). In outline: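 With rat liver microsomes and NADPH present (0.5 mg/mL final each), p53RE-bla cells are treated with compound for 16 h at 37 C. LiveBLAzer detection mixture is then applied for 2 h at room temperature in the dark.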
Experiment [18] in a line: p53 small molecule agonists, cell-based qHTS assay (AID 1963582; active = well fitted activation curve with a large enough effect in the signal ratio in the repeat runs, not every such curve was filed as active; the % refers to the signal ratio). In outline:
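Quantitative HTS in p53RE-bla cells: after a 5 h settling period, compounds delivered in DMSO were left on cells for 16 h at 37 C, and reporter induction was measured as fluorescence following 2 h substrate loading.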

Sequence of Gonadotropin-releasing hormone receptor (Homo sapiens) (P30968 whole entry, looked up): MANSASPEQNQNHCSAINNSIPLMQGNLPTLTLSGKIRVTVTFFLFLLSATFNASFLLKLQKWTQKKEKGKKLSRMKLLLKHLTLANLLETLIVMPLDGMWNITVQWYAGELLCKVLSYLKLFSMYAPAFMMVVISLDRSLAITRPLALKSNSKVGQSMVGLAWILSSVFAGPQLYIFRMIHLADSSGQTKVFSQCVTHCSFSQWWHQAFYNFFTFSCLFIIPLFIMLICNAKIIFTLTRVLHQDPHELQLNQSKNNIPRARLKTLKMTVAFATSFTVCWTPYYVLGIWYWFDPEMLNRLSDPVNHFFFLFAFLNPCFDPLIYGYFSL
Sequence of Beta-2 adrenergic receptor (Homo sapiens) (P07550 whole entry, looked up): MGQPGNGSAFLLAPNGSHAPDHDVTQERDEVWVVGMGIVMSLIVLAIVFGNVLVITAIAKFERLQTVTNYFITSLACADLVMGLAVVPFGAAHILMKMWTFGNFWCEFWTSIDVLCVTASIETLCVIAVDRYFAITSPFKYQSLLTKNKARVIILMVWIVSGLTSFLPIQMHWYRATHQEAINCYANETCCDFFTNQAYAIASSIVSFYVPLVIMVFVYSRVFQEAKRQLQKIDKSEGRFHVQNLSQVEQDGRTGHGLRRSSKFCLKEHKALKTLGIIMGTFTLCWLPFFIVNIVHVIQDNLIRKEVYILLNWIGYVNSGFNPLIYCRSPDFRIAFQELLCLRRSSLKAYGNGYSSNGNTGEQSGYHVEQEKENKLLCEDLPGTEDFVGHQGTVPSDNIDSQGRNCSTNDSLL
Sequence of D(2) dopamine receptor (Homo sapiens) (P14416 whole entry, looked up): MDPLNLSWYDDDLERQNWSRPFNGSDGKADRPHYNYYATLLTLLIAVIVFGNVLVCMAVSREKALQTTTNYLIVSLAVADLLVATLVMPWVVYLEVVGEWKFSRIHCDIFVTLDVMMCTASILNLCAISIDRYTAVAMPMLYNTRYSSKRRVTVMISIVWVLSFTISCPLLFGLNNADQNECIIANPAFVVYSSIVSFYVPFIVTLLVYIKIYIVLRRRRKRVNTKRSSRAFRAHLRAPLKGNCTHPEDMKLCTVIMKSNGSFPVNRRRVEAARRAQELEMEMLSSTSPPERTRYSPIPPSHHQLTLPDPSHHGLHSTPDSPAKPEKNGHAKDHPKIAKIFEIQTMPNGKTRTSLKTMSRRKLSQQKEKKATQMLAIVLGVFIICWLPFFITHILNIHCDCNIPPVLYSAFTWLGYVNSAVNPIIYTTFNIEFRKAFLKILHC
Sequence of Muscarinic acetylcholine receptor M1 (Homo sapiens) (P11229 whole entry, looked up): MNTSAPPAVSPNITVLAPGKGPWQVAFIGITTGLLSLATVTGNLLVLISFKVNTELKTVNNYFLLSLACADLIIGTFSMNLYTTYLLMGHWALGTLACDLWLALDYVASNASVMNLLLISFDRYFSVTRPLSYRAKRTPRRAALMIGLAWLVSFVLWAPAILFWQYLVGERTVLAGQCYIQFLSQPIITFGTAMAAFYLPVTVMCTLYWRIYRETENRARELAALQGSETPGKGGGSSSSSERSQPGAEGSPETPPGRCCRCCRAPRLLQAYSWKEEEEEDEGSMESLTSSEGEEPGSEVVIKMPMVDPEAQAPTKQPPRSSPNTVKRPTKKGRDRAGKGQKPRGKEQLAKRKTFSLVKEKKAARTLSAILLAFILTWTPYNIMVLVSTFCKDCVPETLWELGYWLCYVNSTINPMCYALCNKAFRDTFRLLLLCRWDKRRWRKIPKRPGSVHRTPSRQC
Sequence of KiSS-1 receptor (Homo sapiens) (Q969F8 whole entry, looked up): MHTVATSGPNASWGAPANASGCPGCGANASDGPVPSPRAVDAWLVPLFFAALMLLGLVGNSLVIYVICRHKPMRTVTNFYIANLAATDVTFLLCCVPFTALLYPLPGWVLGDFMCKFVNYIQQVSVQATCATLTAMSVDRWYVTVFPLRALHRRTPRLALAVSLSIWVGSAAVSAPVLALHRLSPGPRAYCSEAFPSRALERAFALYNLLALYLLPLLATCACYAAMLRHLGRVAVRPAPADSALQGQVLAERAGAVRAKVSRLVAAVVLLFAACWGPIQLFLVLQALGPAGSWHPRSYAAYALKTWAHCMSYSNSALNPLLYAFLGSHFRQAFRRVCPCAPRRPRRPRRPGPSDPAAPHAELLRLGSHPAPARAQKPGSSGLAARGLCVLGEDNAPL
Sequence of 5-hydroxytryptamine receptor 2A (Homo sapiens) (P28223 whole entry, looked up): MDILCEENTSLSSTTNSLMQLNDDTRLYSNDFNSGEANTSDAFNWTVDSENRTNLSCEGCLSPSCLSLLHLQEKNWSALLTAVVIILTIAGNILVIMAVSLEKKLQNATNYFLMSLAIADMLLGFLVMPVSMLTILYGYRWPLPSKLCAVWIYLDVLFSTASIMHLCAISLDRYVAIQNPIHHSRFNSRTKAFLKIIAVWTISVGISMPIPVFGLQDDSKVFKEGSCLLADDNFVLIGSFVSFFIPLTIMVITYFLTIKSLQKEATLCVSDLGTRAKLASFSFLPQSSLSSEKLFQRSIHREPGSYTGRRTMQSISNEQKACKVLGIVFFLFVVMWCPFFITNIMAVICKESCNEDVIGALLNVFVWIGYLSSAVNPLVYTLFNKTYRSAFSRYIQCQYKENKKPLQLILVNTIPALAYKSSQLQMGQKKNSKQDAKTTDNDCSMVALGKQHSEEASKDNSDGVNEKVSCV

For `CCC(CC)Nc1ccc(C)c(C)c1`, the Potency entry in experiment [1], in experiment [2], in [3], in [4], in experiment [5] and in experiment [6] was “inactive” in each case. Besides, the Potency result in [7], in experiment [8], in [9], in [10], in [11] and in experiment [12] was “inactive” in each case. In experiment [13], the Potency result is “inactive”.
Take `Cc1nc(-c2ccccn2)ncc1C(=O)Nn1cc(C)c2cc(F)ccc21`: the Potency result in experiment [1], in experiment [2], in [3], in [4], in experiment [5] and in experiment [6] was “inactive” throughout. The Potency result in experiment [7], in experiment [14], in [8], in experiment [9], in experiment [10] and in experiment [11] was “inactive” each time. Also, the Potency result in experiment [15] and in [13] was “inactive” each time.
With `CC1CCC(CO)CC1` (centres undefined), the Potency entry in [1], in experiment [2], in [3], in experiment [16], in [4] and in [5] was “inactive” in each case. For the same molecule, the Potency result in experiment [6], in experiment [7], in experiment [14], in [8], in [9] and in experiment [10] was “inactive” each time. The Potency result in experiment [11], in [15], in experiment [12] and in experiment [13] was “inactive” throughout.
On to `CCN(CC)CCNC(=O)c1c(C)[nH]c(/C=C2\C(=O)Nc3ccc(F)cc32)c1C`, for which the Potency entry in experiment [1], in [2], in [3], in experiment [17], in experiment [16] and in [5] was “inactive” each time. Further, the Potency entry in [18], in experiment [7], in [8], in experiment [9] and in [10] was “inactive” each time.
In the case of `CC(C)=CCOc1ccc(/C=C/C(=O)c2ccc(OCC=C(C)C)cc2OCC(=O)O)cc1`, the Potency result in experiment [1], in experiment [2], in [3], in [16], in [4] and in experiment [7] was “inactive” each time. Further, the Potency entry in experiment [8], in experiment [11], in experiment [15] and in experiment [12] was “inactive” each time.
In the case of `Nc1nc2ccc([N+](=O)[O-])cc2s1`, the Potency result in experiment [1], in [2], in experiment [3], in experiment [5], in experiment [7] and in experiment [8] was “inactive” in each case. Moreover, in [11], the Potency result was “inactive”. For the same molecule, the Potency is 28.9 µM (active) in experiment [16] and 3.75 µM (active) in experiment [6].
On to `Oc1c(I)cc(Cl)c2cccnc12`, for which the Potency entry in experiment [1], in [2], in experiment [3], in experiment [17], in experiment [16] and in experiment [5] was “inactive” throughout. The Potency result in experiment [18], in experiment [7], in [14], in [8], in experiment [9] and in experiment [10] was “inactive” each time. Moreover, the Potency result in [11], in experiment [12] and in experiment [13] was “inactive” throughout. Also, in experiment [4], the Potency was 14.1 µM (active).
Turning to `CC(O)C1CCCCC1` (centres undefined), the Potency entry in experiment [1], in experiment [2], in experiment [3], in experiment [16], in experiment [4] and in experiment [5] was “inactive” in each case. Further, the Potency result in experiment [6], in [7], in experiment [14], in [8], in experiment [9] and in [10] was “inactive” throughout. In addition, the Potency result in experiment [11], in experiment [12] and in experiment [13] was “inactive” each time.
